The nature of this assay: inhibitors of orthopox intermediate gene expression, dose response, cell-based, single fluorophore reporter, dry powder (AID 1117271).

The record followed here is PubChem BioAssay AID1117271 (Broad Institute, 2014).

Entries with a potency or affinity are not part of this list. Activity calls are given as the source filed them. No rule for the calls is given here.

For the molecule `COc1ccccc1-c1ccc(CN(C)C[C@@H]2Oc3cc(C#C[C@@H](C)O)ccc3S(=O)(=O)N([C@@H](C)CO)C[C@@H]2C)cc1`, the outcome was inactive.
